Records with an inconclusive call do not appear. Calls of active or inactive are those of the source. Unless noted, calls come from the whole dose curve; as a rule, active = well fitted cell-killing curve with a large enough effect; inconclusive = small, poorly fitted or top-dose-only effect; inactive = flat fitted curve, though single readings scatter.
Experiments:
[1] = Cell Viability - LYMP2-025 (AID 976); note: series mostly up to about 92 µM
Outline: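 Acute cytotoxicity is scored as a concentration-dependent fall in intracellular ATP, measured by luciferase luminescence, in human lymphoblastoid LYMP2-025 cells exposed to compound for 24 hours at 37 C. AC50 values come from standard Hill fits.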

[2] = Cell Viability - LYMP2-002 (AID 977);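 note: series mostly up to about 92 µM; compound exposure lasted 24 h at 37 °C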
Outline: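 Human lymphoblastoid cells, 2500/well, complete medium; 5 h 37 C settle; compound 24 h 37 C; CellTiter-Glo, 30 min RT; luminescence. Decrease in ATP = cytotoxicity; AC50 via Hill equation.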

[3] = Cell Viability - LYMP2-006 (AID 978); note: series mostly up to about 92 µM; nearly all actives have a fitted effect of over 60% in size
Outline: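 Human lymphoblastoid cells (LYMP2-006), 2500/well in complete medium, were treated with compound for 24 hr at 37 C. Cellular ATP was read by CellTiter-Glo luminescence after 30 min, and AC50 values came from Hill-equation fits of concentration-response data.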

[4] = Cell Viability - LYMP2-007 (AID 979);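 note: cells exposed to compound for 24 h before reading; nearly all actives have a fitted effect of over 60% in size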
Outline: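 Cells are seeded at 2500 per well and rested 5 hr. Compounds are then added over a concentration series for 24 hr at 37 C. CellTiter-Glo is added for 30 min at room temperature before luminescence reading.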

[5] = Cell Viability - LYMP2-008 (AID 980); note: nearly all actives have a fitted effect of over 60% in size
Outline: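 Cells seeded at 2500/well and rested 5 hr at 37 C; compounds added over a concentration range and incubated 24 hr at 37 C; CellTiter-Glo added, 30 min at room temperature; luminescence read and AC50 fitted with Hill model.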

[6] = Cell Viability - LYMP2-010 (AID 981); note: nearly all actives have a fitted effect of over 55% in size
Outline: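 Steps: seed 2500 LYMP2-010 cells per well; incubate 5 hr at 37 C; add compound; incubate 24 hr at 37 C; add CellTiter-Glo, wait 30 min at room temperature; read luminescence. Concentration-response fitted to Hill equation for AC50.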

[7] = Cell Viability - LYMP2-012 (AID 982);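 note: cellular ATP by luciferase luminescence where a drop means cytotoxicity; cells exposed to compound for one day before reading; nearly all actives have a fitted effect of over 55% in size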
[8] = Cell Viability - LYMP2-014 (AID 983); note: series mostly up to about 92 µM; nearly all actives have a fitted effect of over 50% in size
Outline: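 Cells are plated at 2500/well and left 5 hr at 37 C. Compounds are added across a concentration range and incubated 24 hr at 37 C in complete medium. CellTiter-Glo is added, and luminescence is read after 30 min at room temperature.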

[9] = Cell Viability - LYMP2-016 (AID 984); note: nearly all actives have a fitted effect of over 55% in size
Outline: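 Human lymphoblastoid LYMP2-016 cells, 2500 per well, treated with compounds for 24 h at 37 C. Viability read as intracellular ATP by CellTiter-Glo luminescence after 30 min at room temperature; AC50 from Hill fits of concentration-response.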

[10] = Cell Viability - LYMP2-018 (AID 985);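 note: compound exposure lasted 24 hr at 37 °C; nearly all actives have a fitted effect of over 50% in size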
Outline: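 Seed 2500 lymphoblastoid cells per well, incubate 5 hr at 37 C, add compound and incubate 24 hr at 37 C, add CellTiter-Glo, wait 30 min at room temperature, then read luminescence.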

[11] = Cell Viability - LYMP2-020 (AID 986); note: series mostly up to about 92 µM; nearly all actives have a fitted effect of over 55% in size
Outline: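 Seed 2500 cells per well and incubate 5 hr at 37 C. Add compounds at a concentration series and incubate 24 hr at 37 C. Add CellTiter-Glo, wait 30 min at RT, read luminescence, and fit a Hill curve for AC50.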

[12] = Cell Viability - LYMP2-022 (AID 987); note: nearly all actives have a fitted effect of over 55% in size
Outline: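 Cells were seeded at 2500 per well, rested 5 hr at 37 C, and treated with titrated compounds for 24 hr at 37 C. Cellular ATP was then quantified by luciferase luminescence, and AC50 values were derived from Hill-modelled concentration-response curves.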

[13] = Cell Viability - LYMP2-024 (AID 988); note: nearly all actives have a fitted effect of over 60% in size
Outline: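 qHTS cytotoxicity, human lymphoblastoid line, complete medium; 24 h cpd treatment, 37 C; CellTiter-Glo ATP luminescence readout; tetraoctylammonium bromide positive control; AC50 via Hill fit.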

[14] = Cell Viability - LYMP2-026 (AID 989); note: nearly all actives have a fitted effect of over 50% in size
Outline: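 Cells are seeded at 2500 per well and held 5 hr at 37 C. Compounds are added in concentration series for 24 hr, then CellTiter-Glo reagent is applied and luminescence read.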

[15] = Cell Viability - LYMP1-002 - Assay at 24 hr (AID 993)
Outline: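 Acute toxicity is measured as concentration-dependent loss of cellular ATP in a human lymphoblastoid line (Coriell LYMP1-002) after 24 h treatment in complete medium. ATP is quantified by luciferase luminescence and AC50 derived by Hill modelling.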

[16] = Cell Viability - LYMP1-002 - Assay at 40 hr (AID 994); note: nearly all actives have a fitted effect of over 60% in size
Outline: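 Cells are plated at 2500 per well and rested 5 hr at 37 C. Compounds are added and incubated 40 hr at 37 C. CellTiter-Glo reagent is added for 30 min at room temperature before luminescence is read.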

[17] = qHTS Assay for Identification of Small Molecule Inducers of Hypoxia Response (AID 2120; active = well fitted curve in the direction sought with a large enough effect in the signal ratio, with a control signal flat, not every such curve was filed as active; the % refers to the signal ratio)
Outline: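 Cell-based qHTS for reporter induction: hypoxia response element controlled beta-lactamase in ME-180 cells. Compounds incubated 17 h at 37 degrees C; activity from blue/green (460/530 nm) ratio, inducers ranked by AC50.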

[18] = biological target: Estrogen receptor (Homo sapiens) (UniProt P03372); experiment: qHTS assay for small molecule antagonists of estrogen receptor alpha signaling (AID 588513; active = well fitted curve in the direction sought with a large enough effect in the signal ratio, with a control signal flat, not every such curve was filed as active; the % refers to the signal ratio)
Sequence of Estrogen receptor (Homo sapiens) (P03372 whole entry, looked up): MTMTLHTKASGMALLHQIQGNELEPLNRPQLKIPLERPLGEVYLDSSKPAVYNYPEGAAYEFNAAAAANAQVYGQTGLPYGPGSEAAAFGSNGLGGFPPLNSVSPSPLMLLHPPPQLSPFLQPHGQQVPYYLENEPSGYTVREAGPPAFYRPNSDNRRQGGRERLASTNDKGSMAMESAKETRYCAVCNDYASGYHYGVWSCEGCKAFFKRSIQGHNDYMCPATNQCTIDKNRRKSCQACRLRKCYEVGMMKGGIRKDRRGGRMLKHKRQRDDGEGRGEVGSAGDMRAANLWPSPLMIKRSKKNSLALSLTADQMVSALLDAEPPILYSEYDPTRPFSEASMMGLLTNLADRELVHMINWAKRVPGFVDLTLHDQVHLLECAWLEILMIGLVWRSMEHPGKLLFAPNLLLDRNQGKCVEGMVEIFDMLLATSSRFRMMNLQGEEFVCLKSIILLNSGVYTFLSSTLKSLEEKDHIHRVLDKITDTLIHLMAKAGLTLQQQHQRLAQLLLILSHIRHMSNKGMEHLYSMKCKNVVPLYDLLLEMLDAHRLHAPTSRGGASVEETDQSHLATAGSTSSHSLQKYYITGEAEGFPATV
Outline: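 ER-alpha-UAS-bla GripTite HEK 293 cells in 2% charcoal/dextran-treated FBS medium; compounds titrated (1:2, duplicate), then stimulated with 0.5 nM 17-beta-estradiol for 18 h at 37C. CCF4 beta-lactamase fluorescence; Hill-fit IC50 and efficacy.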

[19] = biological target: Estrogen receptor (Homo sapiens) (UniProt P03372); experiment: qHTS assay for small molecule agonists of estrogen receptor alpha signaling (AID 588514; calls by dose curve; note: nearly all actives have a fitted effect of over 70% in size)
Outline: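 Efficacy is expressed against 20 nM 17-beta-estradiol (100%) and DMSO basal (0%); EC50 from Hill equation. Assay: beta-lactamase reporter in ER-alpha-UAS-bla HEK 293 cells, 18 h compound incubation, CCF4 detection.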

Measured: Potency

CC(C)=CCl
inactive: all assays above

CC(C)CO
inactive: all assays above

CC(CCl)OC(C)CCl (centres undefined)
inactive: all assays above

CCCCCCCCC
inactive: all assays above

FC(F)(F)c1ccccc1Cl
inactive: all assays above

Cc1ccc(S(=O)(=O)NC2CCCCC2)cc1
inactive: all assays above

CNc1ccccc1
inactive: all assays above

COc1ccc(OC)cc1
inactive: all assays above

O=C(Cl)c1c(Cl)cccc1Cl
inactive: all assays above

CCCCCCCN
inactive: all assays above

CCCCCCC=O
inactive: all assays above

C/C=C(/C)C#N
inactive: all assays above

O=Cc1ccc(C(=O)O)cc1
inactive: all assays above

CC#N
inactive: all assays above

CCCCCCCCCCCCC1CO1 (centres undefined)
inactive: all assays above

Cc1c(N)cccc1[N+](=O)[O-]
inactive: all assays above

Reference: PubChem BioAssay (NCATS)
